Measurements: paper PMC8384837, “Expanding the binding specificity for RNA recognition by a PUF domain”

How the values were obtained:
Assay in all cases: yeast three-hybrid, YBZ-1, SC-Leu-His + 0.5 mM 3-AT, 4 days
Conditions in all cases: tags: N-Gal4 AD-HA kept; label: inside an RPR1-promoter hybrid RNA with tandem MS2 sites; ssRNA
PUM1 PUF domain R5-HRM = PUM1 PUF domain R5-HRM (Homo sapiens, UniProt Q14671 828-1176, C1007H;Q1011M)
Summary of the method: (§1)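 Sequencing with Illumina followed PCR amplification of the repeat regions from transformants grown four days on SC-Leu (input) or SC-Leu-His + 0.5 mM 3-AT (selection). The transformants were strain YBZ-1 with a LexA–MS2 coat fusion and a HIS3 reporter, carrying Pumilio-1 PUF domain libraries and matching RNA elements. The interaction score is the log change in variant frequency from input to selection, computed in log2 with a pseudocount of 1 for absent variants.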

PUM1 PUF domain R8-MWR = PUM1 PUF domain R8-MWR (Homo sapiens, UniProt Q14671 828-1176, N1122M;Y1123W;Q1126R)
Chain of PUM1 PUF domain R8-MWR (Q14671 828-1176 N1122M/Y1123W/Q1126R): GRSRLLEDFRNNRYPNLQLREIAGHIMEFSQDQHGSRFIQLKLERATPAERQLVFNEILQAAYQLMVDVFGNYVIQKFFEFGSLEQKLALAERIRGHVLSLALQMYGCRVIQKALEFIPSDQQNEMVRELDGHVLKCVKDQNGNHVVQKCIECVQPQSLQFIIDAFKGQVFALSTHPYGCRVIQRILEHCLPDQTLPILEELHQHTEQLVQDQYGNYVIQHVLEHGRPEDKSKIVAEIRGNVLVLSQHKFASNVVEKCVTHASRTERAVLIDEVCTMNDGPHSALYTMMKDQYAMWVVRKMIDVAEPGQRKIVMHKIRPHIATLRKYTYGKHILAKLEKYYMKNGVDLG
Summary of the method: as §1

PUM1 PUF domain R5-LYM = PUM1 PUF domain R5-LYM (Homo sapiens, UniProt Q14671 828-1176, C1007L;R1008Y;Q1011M)
Chain of PUM1 PUF domain R5-LYM (Q14671 828-1176 C1007L/R1008Y/Q1011M): as the sequence (Q14671 828-1176 N1122M/Y1123W/Q1126R) above, with C180L, R181Y, Q184M, M295N, W296Y, R299Q counted along it
Summary of the method: as §1

PUM1 PUF domain R3-RTR = PUM1 PUF domain R3-RTR (Homo sapiens, UniProt Q14671 828-1176, C935R;R936T;Q939R)
Chain of PUM1 PUF domain R3-RTR (Q14671 828-1176 C935R/R936T/Q939R): as the sequence (Q14671 828-1176 N1122M/Y1123W/Q1126R) above, with C108R, R109T, Q112R, M295N, W296Y, R299Q counted along it
Summary of the method: as §1

PUM1 PUF domain R4-AMV = PUM1 PUF domain R4-AMV (Homo sapiens, UniProt Q14671 828-1176, N971A;H972M;Q975V)
Chain of PUM1 PUF domain R4-AMV (Q14671 828-1176 N971A/H972M/Q975V): as the sequence (Q14671 828-1176 N1122M/Y1123W/Q1126R) above, with N144A, H145M, Q148V, M295N, W296Y, R299Q counted along it
Summary of the method: as §1

PUM1 PUF domain R5-CHG = PUM1 PUF domain R5-CHG (Homo sapiens, UniProt Q14671 828-1176, R1008H;Q1011G)
Chain of PUM1 PUF domain R5-CHG (Q14671 828-1176 R1008H/Q1011G): as the sequence (Q14671 828-1176 N1122M/Y1123W/Q1126R) above, with R181H, Q184G, M295N, W296Y, R299Q counted along it
Summary of the method: as §1

PUM1 PUF domain R4-VSI = PUM1 PUF domain R4-VSI (Homo sapiens, UniProt Q14671 828-1176, N971V;H972S;Q975I)
Chain of PUM1 PUF domain R4-VSI (Q14671 828-1176 N971V/H972S/Q975I): as the sequence (Q14671 828-1176 N1122M/Y1123W/Q1126R) above, with N144V, H145S, Q148I, M295N, W296Y, R299Q counted along it
Summary of the method: as §1

PUM1 PUF domain R5-RQS = PUM1 PUF domain R5-RQS (Homo sapiens, UniProt Q14671 828-1176, C1007R;R1008Q;Q1011S)
Chain of PUM1 PUF domain R5-RQS (Q14671 828-1176 C1007R/R1008Q/Q1011S): as the sequence (Q14671 828-1176 N1122M/Y1123W/Q1126R) above, with C180R, R181Q, Q184S, M295N, W296Y, R299Q counted along it
Summary of the method: as §1

PUM1 PUF domain R4-WGC = PUM1 PUF domain R4-WGC (Homo sapiens, UniProt Q14671 828-1176, N971W;H972G;Q975C)
Chain of PUM1 PUF domain R4-WGC (Q14671 828-1176 N971W/H972G/Q975C): as the sequence (Q14671 828-1176 N1122M/Y1123W/Q1126R) above, with N144W, H145G, Q148C, M295N, W296Y, R299Q counted along it
Summary of the method: as §1

PUM1 PUF domain R5-RRL = PUM1 PUF domain R5-RRL (Homo sapiens, UniProt Q14671 828-1176, C1007R;Q1011L)
Chain of PUM1 PUF domain R5-RRL (Q14671 828-1176 C1007R/Q1011L): as the sequence (Q14671 828-1176 N1122M/Y1123W/Q1126R) above, with C180R, Q184L, M295N, W296Y, R299Q counted along it
Summary of the method: as §1

PUM1 PUF domain R8-RFV = PUM1 PUF domain R8-RFV (Homo sapiens, UniProt Q14671 828-1176, N1122R;Y1123F;Q1126V)
Chain of PUM1 PUF domain R8-RFV (Q14671 828-1176 N1122R/Y1123F/Q1126V): as the sequence (Q14671 828-1176 N1122M/Y1123W/Q1126R) above, with M295R, W296F, R299V counted along it
Summary of the method: as §1

PUM1 PUF domain R3-IWA = PUM1 PUF domain R3-IWA (Homo sapiens, UniProt Q14671 828-1176, C935I;R936W;Q939A)
Chain of PUM1 PUF domain R3-IWA (Q14671 828-1176 C935I/R936W/Q939A): as the sequence (Q14671 828-1176 N1122M/Y1123W/Q1126R) above, with C108I, R109W, Q112A, M295N, W296Y, R299Q counted along it
Summary of the method: as §1

PUM1 PUF domain R2-LWY = PUM1 PUF domain R2-LWY (Homo sapiens, UniProt Q14671 828-1176, N899L;Y900W;Q903Y)
Chain of PUM1 PUF domain R2-LWY (Q14671 828-1176 N899L/Y900W/Q903Y): as the sequence (Q14671 828-1176 N1122M/Y1123W/Q1126R) above, with N72L, Y73W, Q76Y, M295N, W296Y, R299Q counted along it
Summary of the method: as §1

PUM1 PUF domain R5-QWN = PUM1 PUF domain R5-QWN (Homo sapiens, UniProt Q14671 828-1176, C1007Q;R1008W;Q1011N)
Chain of PUM1 PUF domain R5-QWN (Q14671 828-1176 C1007Q/R1008W/Q1011N): as the sequence (Q14671 828-1176 N1122M/Y1123W/Q1126R) above, with C180Q, R181W, Q184N, M295N, W296Y, R299Q counted along it
Summary of the method: as §1

PUM1 PUF domain R1-GLR = PUM1 PUF domain R1-GLR (Homo sapiens, UniProt Q14671 828-1176, S863G;R864L;Q867R)
Chain of PUM1 PUF domain R1-GLR (Q14671 828-1176 S863G/R864L/Q867R): as the sequence (Q14671 828-1176 N1122M/Y1123W/Q1126R) above, with S36G, R37L, Q40R, M295N, W296Y, R299Q counted along it
Summary of the method: as §1

PUM1 PUF domain R8-HWR = PUM1 PUF domain R8-HWR (Homo sapiens, UniProt Q14671 828-1176, N1122H;Y1123W;Q1126R)
Chain of PUM1 PUF domain R8-HWR (Q14671 828-1176 N1122H/Y1123W/Q1126R): as the sequence (Q14671 828-1176 N1122M/Y1123W/Q1126R) above, with M295H counted along it
Summary of the method: as §1

PUM1 PUF domain R8-PYS = PUM1 PUF domain R8-PYS (Homo sapiens, UniProt Q14671 828-1176, N1122P;Q1126S)
Chain of PUM1 PUF domain R8-PYS (Q14671 828-1176 N1122P/Q1126S): as the sequence (Q14671 828-1176 N1122M/Y1123W/Q1126R) above, with M295P, W296Y, R299S counted along it
Summary of the method: as §1

PUM1 PUF domain R7-RVL = PUM1 PUF domain R7-RVL (Homo sapiens, UniProt Q14671 828-1176, S1079R;N1080V;E1083L)
Chain of PUM1 PUF domain R7-RVL (Q14671 828-1176 S1079R/N1080V/E1083L): as the sequence (Q14671 828-1176 N1122M/Y1123W/Q1126R) above, with S252R, N253V, E256L, M295N, W296Y, R299Q counted along it
Summary of the method: as §1

PUM1 PUF domain R1-TVE = PUM1 PUF domain R1-TVE (Homo sapiens, UniProt Q14671 828-1176, S863T;R864V;Q867E)
Chain of PUM1 PUF domain R1-TVE (Q14671 828-1176 S863T/R864V/Q867E): as the sequence (Q14671 828-1176 N1122M/Y1123W/Q1126R) above, with S36T, R37V, Q40E, M295N, W296Y, R299Q counted along it
Summary of the method: as §1

PUM1 PUF domain R5-KFT = PUM1 PUF domain R5-KFT (Homo sapiens, UniProt Q14671 828-1176, C1007K;R1008F;Q1011T)
Chain of PUM1 PUF domain R5-KFT (Q14671 828-1176 C1007K/R1008F/Q1011T): as the sequence (Q14671 828-1176 N1122M/Y1123W/Q1126R) above, with C180K, R181F, Q184T, M295N, W296Y, R299Q counted along it
Summary of the method: as §1

Chain of PUM1 PUF domain R5-HRM (Q14671 828-1176 C1007H/Q1011M): as the sequence (Q14671 828-1176 N1122M/Y1123W/Q1126R) above, with C180H, Q184M, M295N, W296Y, R299Q counted along it

Sequence: GGCUAGAACUAGUGGAUCCCCCGGCGCCCGGCGGCUCGAGCCCGGGUAAGUGUAAAUAGUCUGCAUGCCGCCGGGCGCCAUGCCUGCAGGUCGACUCUAGAAAACAUG
- binding signal (PUM1 PUF domain R5-HRM): 1.49 log2 enrichment (interaction score)
- binding signal (PUM1 PUF domain R8-MWR): 4.37 log2 enrichment (interaction score)
- binding signal (PUM1 PUF domain R5-LYM): 2.36 log2 enrichment (interaction score)
- binding signal (PUM1 PUF domain R3-RTR): 0.19 log2 enrichment (interaction score)
- binding signal (PUM1 PUF domain R4-AMV): 3.03 log2 enrichment (interaction score)
- binding signal (PUM1 PUF domain R5-CHG): 3.32 log2 enrichment (interaction score)
- binding signal (PUM1 PUF domain R4-VSI): 2.13 log2 enrichment (interaction score)
- binding signal (PUM1 PUF domain R5-RQS): 1.32 log2 enrichment (interaction score)
- binding signal (PUM1 PUF domain R4-WGC): 2.66 log2 enrichment (interaction score)
- binding signal (PUM1 PUF domain R5-RRL): 1.79 log2 enrichment (interaction score)
- binding signal (PUM1 PUF domain R8-RFV): 6.16 log2 enrichment (interaction score)
- binding signal (PUM1 PUF domain R3-IWA): 5.07 log2 enrichment (interaction score)

Sequence: GGCUAGAACUAGUGGAUCCCCCGGCGCCCGGCGGCUCGAGCCCGGGUAAGUGUAAAAAGUCUGCAUGCCGCCGGGCGCCAUGCCUGCAGGUCGACUCUAGAAAACAUG
- binding signal (PUM1 PUF domain R2-LWY): 8.01 log2 enrichment (interaction score)

Sequence: GGCUAGAACUAGUGGAUCCCCCGGCGCCCGGCGGCUCGAGCCCGGGUAAGUGUGAAUAGUCUGCAUGCCGCCGGGCGCCAUGCCUGCAGGUCGACUCUAGAAAACAUG
- binding signal (PUM1 PUF domain R5-QWN): 4.78 log2 enrichment (interaction score)
- binding signal (PUM1 PUF domain R5-RQS): 1.05 log2 enrichment (interaction score)
- binding signal (PUM1 PUF domain R5-RRL): 1.14 log2 enrichment (interaction score)

Sequence: GGCUAGAACUAGUGGAUCCCCCGGCGCCCGGCGGCUCGAGCCCGGGUAAGGGUAAAUAGUCUGCAUGCCGCCGGGCGCCAUGCCUGCAGGUCGACUCUAGAAAACAUG
- binding signal (PUM1 PUF domain R8-MWR): 2.37 log2 enrichment (interaction score)

Sequence: GGCUAGAACUAGUGGAUCCCCCGGCGCCCGGCGGCUCGAGCCCGGGUAAGUGUAAAUCGUCUGCAUGCCGCCGGGCGCCAUGCCUGCAGGUCGACUCUAGAAAACAUG
- binding signal (PUM1 PUF domain R1-GLR): 3.78 log2 enrichment (interaction score)

Sequence: GGCUAGAACUAGUGGAUCCCCCGGCGCCCGGCGGCUCGAGCCCGGGUAAGCGUAAAUAGUCUGCAUGCCGCCGGGCGCCAUGCCUGCAGGUCGACUCUAGAAAACAUG
- binding signal (PUM1 PUF domain R8-MWR): 4.99 log2 enrichment (interaction score)
- binding signal (PUM1 PUF domain R8-HWR): 7.03 log2 enrichment (interaction score)
- binding signal (PUM1 PUF domain R8-PYS): 3.23 log2 enrichment (interaction score)
- binding signal (PUM1 PUF domain R8-RFV): 6.22 log2 enrichment (interaction score)

Sequence: GGCUAGAACUAGUGGAUCCCCCGGCGCCCGGCGGCUCGAGCCCGGGUAAGUGUAUAUAGUCUGCAUGCCGCCGGGCGCCAUGCCUGCAGGUCGACUCUAGAAAACAUG
- binding signal (PUM1 PUF domain R4-AMV): 1.51 log2 enrichment (interaction score)
- binding signal (PUM1 PUF domain R4-WGC): 4.53 log2 enrichment (interaction score)

Sequence: GGCUAGAACUAGUGGAUCCCCCGGCGCCCGGCGGCUCGAGCCCGGGUAAGUGUACAUAGUCUGCAUGCCGCCGGGCGCCAUGCCUGCAGGUCGACUCUAGAAAACAUG
- binding signal (PUM1 PUF domain R4-AMV): 1.83 log2 enrichment (interaction score)
- binding signal (PUM1 PUF domain R4-WGC): 1.65 log2 enrichment (interaction score)

Sequence: GGCUAGAACUAGUGGAUCCCCCGGCGCCCGGCGGCUCGAGCCCGGGUAAGUGUUAAUAGUCUGCAUGCCGCCGGGCGCCAUGCCUGCAGGUCGACUCUAGAAAACAUG
- binding signal (PUM1 PUF domain R5-HRM): 4.33 log2 enrichment (interaction score)
- binding signal (PUM1 PUF domain R5-CHG): 3.47 log2 enrichment (interaction score)
- binding signal (PUM1 PUF domain R5-RQS): 5.24 log2 enrichment (interaction score)
- binding signal (PUM1 PUF domain R5-RRL): 4.45 log2 enrichment (interaction score)

Sequence: GGCUAGAACUAGUGGAUCCCCCGGCGCCCGGCGGCUCGAGCCCGGGUAAGUGUAAGUAGUCUGCAUGCCGCCGGGCGCCAUGCCUGCAGGUCGACUCUAGAAAACAUG
- binding signal (PUM1 PUF domain R3-RTR): 1.03 log2 enrichment (interaction score)
- binding signal (PUM1 PUF domain R3-IWA): 5.56 log2 enrichment (interaction score)

Sequence: GGCUAGAACUAGUGGAUCCCCCGGCGCCCGGCGGCUCGAGCCCGGGUAAGUUUAAAUAGUCUGCAUGCCGCCGGGCGCCAUGCCUGCAGGUCGACUCUAGAAAACAUG
- binding signal (PUM1 PUF domain R7-RVL): 3.33 log2 enrichment (interaction score)

Sequence: GGCUAGAACUAGUGGAUCCCCCGGCGCCCGGCGGCUCGAGCCCGGGUAAGUGUAAUUAGUCUGCAUGCCGCCGGGCGCCAUGCCUGCAGGUCGACUCUAGAAAACAUG
- binding signal (PUM1 PUF domain R3-RTR): 4.46 log2 enrichment (interaction score)

Sequence: GGCUAGAACUAGUGGAUCCCCCGGCGCCCGGCGGCUCGAGCCCGGGUAAGUGUAAAUGGUCUGCAUGCCGCCGGGCGCCAUGCCUGCAGGUCGACUCUAGAAAACAUG
- binding signal (PUM1 PUF domain R1-TVE): 2.57 log2 enrichment (interaction score)

Sequence: GGCUAGAACUAGUGGAUCCCCCGGCGCCCGGCGGCUCGAGCCCGGGUAAGUGUCAAUAGUCUGCAUGCCGCCGGGCGCCAUGCCUGCAGGUCGACUCUAGAAAACAUG
- binding signal (PUM1 PUF domain R5-HRM): 1.79 log2 enrichment (interaction score)
- binding signal (PUM1 PUF domain R5-KFT): 5.09 log2 enrichment (interaction score)
- binding signal (PUM1 PUF domain R5-CHG): 1.6 log2 enrichment (interaction score)
- binding signal (PUM1 PUF domain R5-RQS): 4.99 log2 enrichment (interaction score)
- binding signal (PUM1 PUF domain R5-RRL): 3.98 log2 enrichment (interaction score)

Sequence: GGCUAGAACUAGUGGAUCCCCCGGCGCCCGGCGGCUCGAGCCCGGGUAAGUGUAAAUUGUCUGCAUGCCGCCGGGCGCCAUGCCUGCAGGUCGACUCUAGAAAACAUG
- binding signal (PUM1 PUF domain R1-GLR): 2.9 log2 enrichment (interaction score)
